Assay results from PubChem BioAssay AID1159580 (chemical genetic matrix, 2015).
Where “and” joins values, the source holds several entries; their conditions need not be identical. Identical values can stand only once. In all, about 5,500 compounds went through this assay and about 2,000 (36%) were called active. Inconclusive results (about 18%) are left out. Rule as the data show it: active = normalized growth mostly below about 0.91 (no sharp cut-off); inconclusive = no clear call, values can overlap the other calls; inactive = mostly above about 0.92. The list shows a part of the results.

Experiment: chemical genetic growth profiling, strain panel (AID 1159580);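 also: tested at 20 µM; growth read once vehicle control cultures reached saturation at 30 °C; 1 = growth at the plate median or of vehicle wells; lower values mean less growth of the strain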
Conditions: S. cerevisiae deletion strains, growth OD

Measured: normalized growth

CCCc1ncc(C[n+]2ccccc2C)c(N)n1
inactive: locus YAL021C, strain ccr4, hits give low values 0.94 | locus YAL026C, strain drs2, hits give low values 0.999 | locus YAL030W, strain snc1, hits give low values 0.991 | locus YBL061C, strain skt5, hits give low values 0.976 | locus YBR009C, strain hhf1, hits give low values 1.03 | locus YBR021W, strain FUR4, hits give low values 1.06 | locus YBR023C, strain chs3, hits give low values 0.999 | locus YBR171W, strain sec66, hits give low values 0.969 | locus YBR229C, strain ROT2, hits give low values 1 | locus YBR231C, strain swc5, hits give low values 0.966 | locus YBR279W, strain paf1, hits give low values 1.01 | locus YCL011C, strain gbp2, hits give low values 1 | locus YCL016C, strain dcc1, hits give low values 1.01 | locus YCL029C, strain bik1, hits give low values 1 | locus YCL069W, strain vba3, hits give low values 0.981 | locus YCR088W, strain abp1, hits give low values 0.992 | locus YDL005C, strain med2, hits give low values 0.929 | locus YDL035C, strain GPR1, hits give low values 1.01 | locus YDL040C, strain nat1, hits give low values 0.967 | locus YDL074C, strain BRE1, hits give low values 0.99 | locus YDL101C, strain DUN1, hits give low values 1 | locus YDL134C, strain PPH21, hits give low values 0.996 | locus YDL185W, strain tfp1, hits give low values 1.01 | locus YDL192W, strain arf1, hits give low values 0.999 | locus YDR001C, strain nth1, hits give low values 0.987 | locus YDR069C, strain doa4, hits give low values 0.983 | locus YDR101C, strain arx1, hits give low values 1.01 | locus YDR137W, strain rgp1, hits give low values 0.998 | locus YDR159W, strain sac3, hits give low values 0.995 | locus YDR162C, strain NBP2, hits give low values 1.01 | locus YDR195W, strain ref2 0.932 | locus YDR297W, strain sur2, hits give low values 0.999 | locus YDR318W, strain mcm21, hits give low values 0.995 | locus YDR334W, strain swr1, hits give low values 0.992 | locus YDR335W, strain msn5, hits give low values 0.99 | locus YDR388W, hits give low values 0.997 | locus YDR392W, strain spt3, hits give low values 1.08 | locus YDR502C, strain sam2, hits give low values 0.993 | locus YEL003W, strain gim4, hits give low values 0.983 | locus YEL037C, strain rad23, hits give low values 0.984 | locus YEL061C, strain CIN8 (second series), hits give low values 0.988 | locus YEL061C, strain CIN8, hits give low values 1 | locus YER015W, strain faa2, hits give low values 0.992 | locus YER016W, strain bim1, hits give low values 1.02 | locus YER110C, hits give low values 0.99 | locus YER111C, strain swi4, hits give low values 0.983 | locus YER155C, strain BEM2 (second series), hits give low values 0.975 | locus YER155C, strain BEM2, hits give low values 0.991 | locus YER167W, strain BCK2, hits give low values 0.991 | locus YFR010W, strain ubp6, hits give low values 0.99 | locus YGL078C, strain dbp3, hits give low values 0.988 | locus YGL086W, strain mad1, hits give low values 0.984 | locus YGL167C, strain pmr1, hits give low values 0.961 | locus YGL173C, strain kem1, hits give low values 0.947 | locus YGL227W, strain vid30, hits give low values 0.988 | locus YGL240W, strain doc1, hits give low values 0.96 | locus YGL248W, strain PDE1, hits give low values 0.983 | locus YGL253W, strain hxk2, hits give low values 1.01 | locus YGR078C, strain PAC10, hits give low values 0.983 | locus YGR135W, strain pre9, hits give low values 0.984 | locus YGR229C, strain SMI1, hits give low values 0.997 | locus YGR252W, strain gcn5, hits give low values 0.967 | locus YHR013C, strain ard1, hits give low values 0.986 | locus YHR027C, strain rpn1, hits give low values 0.997 | locus YHR030C, strain SLT2, hits give low values 1 and 1.11 | locus YHR079C, strain IRE1 (second series), hits give low values 0.998 | locus YHR079C, strain IRE1, hits give low values 1.04 | locus YHR094C, strain hxt1, hits give low values 0.994 | locus YHR129C, strain ARP1, hits give low values 1 | locus YHR142W, strain chs7, hits give low values 0.976 | locus YHR200W, strain rpn10, hits give low values 0.995 | locus YIL066C, strain RNR3, hits give low values 1.02 | locus YIL073C, strain SPO22, hits give low values 0.975 | locus YIL125W, strain kgd1, hits give low values 0.986 | locus YIR030C, strain dcg1, hits give low values 1.02 | locus YJL092W, strain hpr5, hits give low values 0.959 | locus YJL095W, strain BCK1 (second series), hits give low values 0.95 | locus YJL095W, strain BCK1, hits give low values 1.03 and 1.04 | locus YJL115W, strain asf1, hits give low values 0.981 | locus YJL129C, strain trk1, hits give low values 0.966 | locus YJL134W, strain LCB3, hits give low values 1.01 | locus YJL154C, strain vps35, hits give low values 0.972 | locus YJL164C, strain tpk1, hits give low values 1.01 | locus YJL166W, strain qcr8, hits give low values 0.941 | locus YJL168C, strain set2, hits give low values 1 | locus YJL187C, strain SWE1 (second series), hits give low values 0.988 | locus YJR043C, strain POL32, hits give low values 0.989 | locus YJR066W, strain TOR1, hits give low values 0.993 | locus YJR075W, strain HOC1, hits give low values 0.988 | locus YKL009W, strain mrt4, hits give low values 0.958 | locus YKL068W, hits give low values 0.995 | locus YKL085W, strain MDH1 (second series), hits give low values 0.983 | locus YKL085W, strain MDH1, hits give low values 0.983 | locus YKL160W, strain elf1, hits give low values 0.981 | locus YKL190W, strain CNB1, hits give low values 1.01 | locus YKR001C, strain vps1, hits give low values 1 | locus YKR091W, strain srl3, hits give low values 0.964 | locus YLL001W, strain dnm1, hits give low values 0.931 | locus YLL026W, hits give low values 0.983 | locus YLL041C, strain sdh2, hits give low values 0.991 | locus YLR027C, strain aat2, hits give low values 0.983 | locus YLR039C, strain RIC1, hits give low values 0.944 | locus YLR058C, strain SHM2, hits give low values 1.01 | locus YLR102C, strain apc9, hits give low values 0.995 | locus YLR113W, strain HOG1, hits give low values 1.05 | locus YLR221C, strain rsa3, hits give low values 1.02 | locus YLR258W, strain gsy2, hits give low values 0.991 | locus YLR262C, strain YPT6 (second series), hits give low values 0.951 | locus YLR262C, strain YPT6, hits give low values 0.988 | locus YLR268W, strain sec22, hits give low values 0.985 | locus YLR320W, strain mms22, hits give low values 1.01 | locus YLR330W, strain CHS5, hits give low values 1.01 | locus YLR342W, strain FKS1 (second series), hits give low values 0.999 | locus YLR342W, strain FKS1, hits give low values 0.958 | locus YLR357W, strain rsc2, hits give low values 0.977 | locus YLR370C, strain arc18, hits give low values 0.997 | locus YLR371W, strain rom2, hits give low values 0.996 | locus YLR384C, strain iki3, hits give low values 0.976 | locus YLR418C, strain cdc73, hits give low values 0.977 | locus YML016C, strain PPZ1, hits give low values 1.01 | locus YML032C, strain rad52, hits give low values 0.988 | locus YML120C, strain ndi1, hits give low values 0.98 | locus YML124C, strain tub3, hits give low values 0.989 | locus YMR058W, strain fet3, hits give low values 0.975 | locus YMR078C, strain ctf18, hits give low values 0.999 | locus YMR125W, strain sto1, hits give low values 0.969 | locus YMR129W, hits give low values 0.986 | locus YMR205C, strain PFK2, hits give low values 0.982 | locus YMR223W, strain ubp8, hits give low values 0.997 | locus YMR231W, strain pep5, hits give low values 0.978 | locus YMR307W, strain GAS1, hits give low values 1.06 | locus YNL067W, strain RPL9B, hits give low values 0.992 | locus YNL071W, strain lat1, hits give low values 0.995 | locus YNL153C, strain GIM3, hits give low values 0.987 | locus YNL183C, strain NPR1, hits give low values 0.988 | locus YNL209W, strain ssb2, hits give low values 0.993 | locus YNL233W, strain BNI4, hits give low values 1.01 | locus YNL248C, strain rpa49, hits give low values 0.995 | locus YNL250W, strain rad50, hits give low values 0.994 | locus YNL271C, strain bni1, hits give low values 1 | locus YNL298W, strain CLA4, hits give low values 0.995 | locus YNL307C, strain MCK1, hits give low values 0.992 | locus YNL322C, strain KRE1 (second series), hits give low values 0.961 | locus YNR049C, strain mso1, hits give low values 0.987 | locus YNR052C, strain pop2, hits give low values 0.999 | locus YOL012C, strain htz1 0.884 | locus YOL147C, strain pex11, hits give low values 0.994 | locus YOR001W, strain rrp6, hits give low values 0.979 | locus YOR061W, strain CKA2, hits give low values 1.01 | locus YOR069W, strain VPS5, hits give low values 1 | locus YOR070C, strain gyp1, hits give low values 0.992 | locus YOR080W, strain dia2, hits give low values 0.965 | locus YOR083W, strain WHI5, hits give low values 0.94 | locus YOR106W, strain vam3, hits give low values 0.945 | locus YOR136W, strain idh2, hits give low values 0.983 | locus YOR144C, strain elg1, hits give low values 0.989 | locus YOR184W, strain ser1, hits give low values 0.993 | locus YOR231W, strain MKK1, hits give low values 1.04 | locus YOR265W, strain rbl2, hits give low values 0.987 | locus YOR270C, strain vph1, hits give low values 1 | locus YOR290C, strain snf2, hits give low values 1.01 | locus YOR316C, strain cot1, hits give low values 0.997 | locus YPL051W, strain arl3, hits give low values 0.998 | locus YPL055C, strain LGE1, hits give low values 1.01 | locus YPL078C, strain atp4, hits give low values 0.954 | locus YPL106C, strain sse1, hits give low values 1 | locus YPL240C, strain hsp82, hits give low values 0.985 | locus YPL256C, strain CLN2, hits give low values 1.08 | locus YPR119W, strain clb2, hits give low values 0.998 | locus YPR141C, strain kar3, hits give low values 0.976 | locus YPR163C, strain tif3, hits give low values 0.987 | locus YPR167C, strain met16, hits give low values 0.991 | strain wtn01, hits give low values 0.973
